Records with an inconclusive call do not appear. The source made the active and inactive calls. Unless noted, calls follow the shape of the dose curve; as a rule, active = well fitted curve in the direction sought with a large enough effect in the repeat runs; inconclusive = weak or mixed curves; inactive = no such curve, though single readings can be large; an effect the other way counts as inactive or inconclusive.
Experiments:
[1] = qHTS assay for small molecule agonists of the p53 signaling pathway (AID 651631; calls by dose curve; also: nearly all actives have a fitted effect of over 15% in size; also: potency is read from the fitted curve at half-maximal effect)
In short: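 HCT-116 cells carrying a stable p53 response element–beta-lactamase reporter were plated, rested 5 h at 37 °C, then exposed to compound in DMSO for 16 h at 37 °C; reporter activity was read as FRET substrate fluorescence after 2 h at room temperature.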

[2] = qHTS assay for small molecules that induce genotoxicity in human embryonic kidney cells expressing luciferase-tagged ATAD5 (AID 651632); also: nearly all actives have a fitted effect of over 15% in size; also: potency is read from the fitted curve at half-maximal effect
In short: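 Luminescence read-out: after 16 hr compound exposure at 37C, ATAD5-luciferase HEK293T cells received Amplite, 30 min RT, then CCD imaging. A rise in signal marks genotoxic stress.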

[3] = qHTS assay for small molecule agonists of the p53 signaling pathway - cell viability (AID 651633; calls by dose curve; also: series mostly up to about 83 µM; nearly all actives have a fitted effect of over 30% in size)
In short: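 Viability counter-read: CellTiter-Glo luminescence (30 min, room temperature) in the same p53RE-bla plates. These plates had been exposed to compounds for 16 h at 37 C.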

[4] = qHTS assay for small molecules that induce genotoxicity in human embryonic kidney cells expressing luciferase-tagged ATAD5 - cell viability (AID 651634; calls by dose curve; also: nearly all actives have a fitted effect of over 25% in size; also: potency is read from the fitted curve at half-maximal effect)
In short: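 HEK293T ATAD5-luc cells, 2,000/well; compound 15.5 hr, 37C/5% CO2; CellTiter-Fluor 30 min, 37C; fluorescence read.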

[5] = qHTS assay for small molecule disruptors of the mitochondrial membrane potential - cell viability (AID 720634; calls by dose curve; also: nearly all actives have a fitted effect of over 20% in size; also: potency is read from the fitted curve at half-maximal effect)
In short: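 Luminescence from CellTiter-Glo (ATP content) gave viability in HepG2 cells, read in the same wells as the MMP dye assay after 1 hr compound exposure at 37 C.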

[6] = qHTS assay for small molecule disruptors of the mitochondrial membrane potential (AID 720635); also: potency is read from the fitted curve at half-maximal effect
In short: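 Mitochondrial membrane potential tracked with Mito-MPS dye, red aggregates (ex 540/em 590 nm) against green monomers (ex 490/em 535 nm). Compound treatment 1 hr at 37C, dye 30 min in HepG2.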

[7] = qHTS assay to test for compound auto fluorescence at 590 nm (red) in HepG2 cells (AID 720674)
In short: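 We screened compounds on adherent HepG2 cells, incubating them for an hour at 37 C in 5% CO2 before reading emission at 590 nm under 540 nm excitation; values reflect equivalence to Rose Bengal sodium fluorescence.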

[8] = qHTS assay to test for compound auto fluorescence at 535 nm (green) in HepG2 cells (AID 720675)
[9] = qHTS assay to test for compound auto fluorescence at 460 nm (blue) in HEK293 cells (AID 720678)
In short: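 After cell attachment (4-5 hr, 37C), compounds were pinned onto HEK293 monolayers in 10% dialyzed FBS medium. The blue channel (405/460 nm) was read following overnight culture. Equivalency was calculated against triamterene.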

[10] = qHTS assay to test for compound auto fluorescence at 590 nm (red) in HEK293 cells (AID 720679)
In short: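 Plates of HEK293 cells (10% dialyzed FBS) are treated with 23 nL compound or DMSO vehicle after a 4-5 hr attachment period, incubated overnight at 37C, and read for red fluorescence at 540/590nm.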

[11] = qHTS assay to test for compound auto fluorescence at 535 nm (green) in HEK293 cells (AID 720680)
[12] = qHTS assay to test for compound auto fluorescence at 460 nm (blue) in HEK293 cell free culture (AID 720681)
In short: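 Blue fluorescence (Ex 405/Em 460 nm, triamterene-equivalent) was read immediately after pin transfer of compound or DMSO into medium (DMEM, 10% FBS) without cells.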

[13] = qHTS assay to test for compound auto fluorescence at 535 nm (green) in HEK293 cell free culture (AID 720682)
In short: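 Read-out: 485/535 nm fluorescence intensity, calibrated against fluorescein. Medium only (DMEM + 10% FBS, no cells); test compound or DMSO vehicle added by pintool before plate reading.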

[14] = qHTS assay to test for compound auto fluorescence at 590 nm (red) in HEK293 cell free culture (AID 720683)
In short: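 Red-channel autofluorescence of compounds in culture medium (DMEM, 10% FBS), no cells, measured at 540/590 nm. Rose Bengal sodium is the reference fluorophore for equivalence.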

[15] = qHTS assay to test for compound auto fluorescence at 590 nm (red) in HepG2 cell free culture (AID 720684)
In short: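 Cell-free; medium MEM + 10% FBS; compound or DMSO added by pintool; read Ex 540/Em 590 nm; Rose Bengal sodium as red reference fluorophore.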

[16] = qHTS assay to test for compound auto fluorescence at 460 nm (blue) in HepG2 cell free culture (AID 720685)
In short: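 Cell-free plates of MEM plus 10% FBS received 23 nL compound or DMSO vehicle; blue-channel (405/460 nm) intensity scored against triamterene as reference fluorophore.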

[17] = qHTS assay to test for compound auto fluorescence at 535 nm (green) in HepG2 cell free culture (AID 720686)
[18] = qHTS assay to test for compound auto fluorescence at 460 nm (blue) in HepG2 cells (AID 720687)
In short: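 Blue-channel autofluorescence (Ex/Em 405/460 nm, triamterene-equivalent) was measured after 1 hr compound exposure at 37 C, 5% CO2. Cells were HepG2, plated overnight at 37 C in MEM plus 10% FBS.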

[19] = target: Glucocorticoid receptor (Homo sapiens) (UniProt P04150); assay: qHTS assay to identify small molecule agonists of the glucocorticoid receptor (GR) signaling pathway (AID 720691; active = well fitted activation curve with a large enough effect in the signal ratio in the repeat runs, not every such curve was filed as active; the % refers to the signal ratio)
In short: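 HeLa GR-bla reporter line; cells pre-incubated 4 h, compound in DMSO 18 h at 37 C; LiveBLAzer B/G FRET substrate 2 h RT; fluorescence intensity read-out.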

[20] = target: Glucocorticoid receptor (Homo sapiens) (UniProt P04150); assay: qHTS assay to identify small molecule antagonists of the glucocorticoid receptor (GR) signaling pathway (AID 720692; active = well fitted inhibition curve with a large enough effect in the signal ratio in the repeat runs, not every such curve was filed as active; the % refers to the signal ratio)
In short: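 Read-out: beta-lactamase FRET substrate fluorescence, 2 h at room temperature, in HeLa cells stably carrying a GRE-driven bla reporter. Compounds were co-incubated with 5 nM dexamethasone agonist (final) for 18 h at 37 C.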
% is scaled to controls: 0 for no effect and ±100 for the full control effect.

Glucocorticoid receptor (Homo sapiens), sequence (P04150 whole entry, looked up): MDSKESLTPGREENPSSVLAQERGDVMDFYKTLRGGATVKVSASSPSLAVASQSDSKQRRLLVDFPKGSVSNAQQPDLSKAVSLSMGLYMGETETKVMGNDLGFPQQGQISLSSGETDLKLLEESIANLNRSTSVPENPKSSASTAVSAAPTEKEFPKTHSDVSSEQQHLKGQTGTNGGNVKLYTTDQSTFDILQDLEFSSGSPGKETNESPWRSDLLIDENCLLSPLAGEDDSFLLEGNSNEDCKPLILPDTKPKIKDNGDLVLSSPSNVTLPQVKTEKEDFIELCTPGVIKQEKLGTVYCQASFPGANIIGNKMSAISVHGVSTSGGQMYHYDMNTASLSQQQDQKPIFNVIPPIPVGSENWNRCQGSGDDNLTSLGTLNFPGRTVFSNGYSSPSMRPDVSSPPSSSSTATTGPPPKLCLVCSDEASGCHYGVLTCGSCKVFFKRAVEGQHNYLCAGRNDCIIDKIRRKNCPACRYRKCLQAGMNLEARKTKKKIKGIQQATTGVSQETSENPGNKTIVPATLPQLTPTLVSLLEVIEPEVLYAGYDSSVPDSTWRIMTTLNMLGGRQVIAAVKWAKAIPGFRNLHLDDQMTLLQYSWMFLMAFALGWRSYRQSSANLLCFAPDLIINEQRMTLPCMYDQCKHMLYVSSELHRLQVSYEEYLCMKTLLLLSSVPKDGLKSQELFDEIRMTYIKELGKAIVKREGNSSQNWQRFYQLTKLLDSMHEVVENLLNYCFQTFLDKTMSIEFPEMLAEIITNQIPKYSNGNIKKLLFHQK

CCN1C(=O)c2ccccc2C1Nc1ccc(OCCN2CCCCC2)cc1 (stereo not given)
inactive: Potency [1] | Potency [2] | Potency [3] | Potency [4] | Potency [5] | Potency [6] | Potency [7] | Potency [8] | Potency [9] | Potency [10] | Potency [11] | Potency [12] | Potency [13] | Potency [14] | Potency [15] | Potency [16] | Potency [17] | Potency [18] | Potency [19] | Potency [20]

C=Cc1ccccc1C=C
inactive: Potency [1] | Potency [2] | Potency [3] | Potency [4] | Potency [5] | Potency [6] | Potency [7] | Potency [8] | Potency [9] | Potency [10] | Potency [11] | Potency [12] | Potency [13] | Potency [14] | Potency [15] | Potency [16] | Potency [17] | Potency [18] | Potency [19] | Potency [20]

O=[N+]([O-])c1ccc(O)cc1C(F)(F)F
active: Potency [1] 27.3 µM | Potency [4] 27.3 µM | Potency [5] 5.45 µM | Potency [6] 3.44 µM
inactive: Potency [2] | Potency [3] | Potency [7] | Potency [8] | Potency [9] | Potency [10] | Potency [11] | Potency [12] | Potency [13] | Potency [14] | Potency [15] | Potency [16] | Potency [17] | Potency [19]

NC(=S)NC(N)=S
inactive: Potency [1] | Potency [2] | Potency [3] | Potency [4] | Potency [5] | Potency [6] | Potency [7] | Potency [8] | Potency [9] | Potency [10] | Potency [11] | Potency [12] | Potency [13] | Potency [14] | Potency [15] | Potency [16] | Potency [17] | Potency [18] | Potency [19] | Potency [20]

O=c1c(O)c(-c2ccc(O)cc2O)oc2cc(O)cc(O)c12
active: Potency [6] 22.9 µM
inactive: Potency [1] | Potency [2] | Potency [3] | Potency [4] | Potency [5] | Potency [7] | Potency [8] | Potency [9] | Potency [10] | Potency [11] | Potency [12] | Potency [13] | Potency [15] | Potency [16] | Potency [17] | Potency [18] | Potency [19] | Potency [20]

COC(=O)Nc1nc2ccc(C(=O)c3ccccc3)cc2[nH]1
active: Potency [1] 0.16 µM | Potency [2] 3.2 µM | Potency [6] 2.27 µM
inactive: Potency [3] | Potency [4] | Potency [5] | fluorescence, relative to Rose Bengal [7] -0.678% [at 18.6 µM] | fluorescence, % of fluorescein control [8] 0.0492% [at 18.6 µM] | fluorescence, % of fluorescent control [10] 0.41% [at 18.6 µM] | fluorescence, % of fluorescein [11] -0.035% [at 18.6 µM] | fluorescence, % of fluorescent control [12] -0.0403% [at 18.6 µM] | activity change [13] -0.0263% [at 18.6 µM, hits give high values] | fluorescence, % of fluorescent control [14] 0.0057% [at 18.6 µM] | fluorescence, % of Rose Bengal [15] 0.103% [at 18.6 µM] | fluorescence, % of fluorescent control [16] 0.0166% [at 18.6 µM] | fluorescence, % of fluorescein control [17] 0.0619% [at 18.6 µM] | fluorescence, % of fluorescent control [18] 0.116% [at 18.6 µM] | Potency [19]
